This is an account of results in PubChem BioAssay (NCATS).

Inconclusive results are not listed. Entries that show only a call come without a potency. Activity calls are given as the source filed them. Calls come from the whole dose curve; as a rule, active = well fitted cell-killing curve with a large enough effect; inconclusive = small, poorly fitted or top-dose-only effect; inactive = flat fitted curve, though single readings scatter. Peptide text beside a SMILES is read from it. * marks the point of attachment. Cbz = O=C(OCc1ccccc1)*
Potency is the fitted concentration of half-maximal effect.

A short description of the first assay: Quantitative highthroughput screen to assess conditional lethalithy of NOMO1 cells grown in RPMI1640 with untreated serum (RPMI+s) (AID 1963876). Note: nearly all actives have a fitted effect of over 35% in size. The settings on record: NOMO1 AML cells in RPMI+serum, CellTiter-Glo viability, 48 h; series mostly up to 45.8 µM. The procedure, abridged:
(§1)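 Each medium arm—HPLM with 10% dialyzed FBS, or RPMI1640 with 5 mM glucose and 10% untreated or dialyzed FBS—was screened against an 11-point, 3-fold compound titration for 48 h at 37 °C, with CellTiter-Glo luminescence as endpoint.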
Background: ATP-based viability assays read luminescence as a measure of living cells.
Consider `COc1ccc2c(Oc3ccc(NC(=O)c4c(C)n(CC(C)(C)O)n(-c5ccccc5)c4=O)cc3F)ccnc2c1`, for which the Potency entry is “inactive”. Still for that read-out and setting: the result for `CN1CCN(Cc2ccc(NC(=O)Nc3ccc(Oc4cc(NC(=O)C5CC5)ncn4)cc3)cc2C(F)(F)F)CC1` reads 0.418 µM (active).

For `Cc1cc(Nc2ncc(Cl)c(Nc3ccccc3S(=O)(=O)C(C)C)n2)c(OC(C)C)cc1C1CCNCC1`, the Potency was 18.6 µM (active). On the same count and under the same terms, the result for `CC(C)Oc1cc(Nc2nc(N[C@@H](C)c3ccc(F)cn3)ncc2Cl)[nH]n1` reads 0.935 µM (active); that for `Cc1ccn(-c2ccc(-c3ncco3)cc2)c(=O)c1-c1ccc2nc(N)ncc2c1`, “inactive”.

As for `CC#C[C@]1(O)CC[C@H]2[C@@H]3CCC4=CC(=O)CCC4=C3[C@@H](c3ccc(N(C)C)cc3)C[C@@]21C`, the Potency was 6.62 µM (active).

With `Oc1ccc2ccccc2c1SSc1c(O)ccc2ccccc12`, the Potency entry was “inactive”. Turning to `N[C@@H](Cc1cc(I)c(Oc2cc(I)c(O)c(I)c2)c(I)c1)C(=O)O`, the Potency entry was “inactive”. Same read-out and setting: in the case of `Cc1ccccc1-n1c(Cn2nc(-c3cccc(O)c3)c3c(N)ncnc32)nc2cccc(C)c2c1=O` it was 1.18 µM (active); in that of `Cc1nc(-c2ccc(OCC(C)C)c(C#N)c2)sc1C(=O)O`, “inactive”. As for `C=CC(=O)N1CCc2ccc(-n3c(=O)ccc4cnc5ccc(-c6cnn(C)c6)cc5c43)cc21`, the Potency is 7.43 µM (active).

For the compound `Cc1cc(O)c2c(c1)C(=O)c1cccc(O)c1C2=O`, the Potency entry was “inactive”.

`Cc1onc(-c2ccccc2Cl)c1C(=O)N[C@@H]1C(=O)N2[C@@H]1SC(C)(C)[C@@H]2C(=O)O`: the Potency result was “inactive”. Still for that read-out and setting: in the case of `CCC(=O)N[C@H]1CC[C@H](C(=O)N(C)c2ccc(-c3nc4ccccc4o3)cc2)C1` it was “inactive”. The same measure, in the same setting: in the case of `Cc1cnc(Nc2ccc(OCCN3CCCC3)cc2)nc1Nc1cccc(S(=O)(=O)NC(C)(C)C)c1` it was “inactive”; in that of `O=C(O)c1cc(=O)c2c(OCC(O)COc3cccc4oc(C(=O)O)cc(=O)c34)cccc2o1`, “inactive”; in that of `Nc1ccccc1NC(=O)c1ccc(CNC(=O)OCc2cccnc2)cc1`, 2.64 µM (active). For the compound `c1ccc2c(Oc3nc(Nc4ccc(N5CCOCC5)cc4)c4ncn(C5CCCCC5)c4n3)cccc2c1`, the Potency entry is “inactive”.

On to `Cc1cnc(Nc2ccc(CN3CCOCC3)cc2)nc1Nc1cccc(S(=O)(=O)NC(C)(C)C)c1`, for which the Potency was 4.18 µM (active).

Regarding `Cc1cnc(C(=O)O)c[n+]1[O-]`, the Potency entry is “inactive”. Still for that read-out and setting: in the case of `N=c1ccn2c(n1)O[C@H]1[C@@H](O)[C@@H](CO)O[C@H]12` it was 2.96 µM (active). On to `C#Cc1cccc(Nc2ncnc3cc(OC)c(OCCCCCCC(=O)NO)cc23)c1`, for which the Potency was 1.05 µM (active). Turning to `Cc1cc(CN2CCN(c3c(Br)cnc4nc(-c5ccc(N6CCN(C)CC6)cc5)[nH]c34)CC2)no1`, the Potency entry is “inactive”. The same measure, in the same setting: in the case of `Cc1noc(NS(=O)(=O)c2ccc(N)cc2)c1C` it was “inactive”; in that of `CCOC(=O)c1ccc(C#Cc2ccc3c(c2)C(C)(C)CCS3)nc1`, “inactive”. Consider `NNC(=O)c1ccncc1`, for which the Potency entry was “inactive”.

The next assay is described as follows: Quantitative highthroughput screen to assess conditional lethalithy of NOMO1 cells grown in RPMI1640 with dialyzed fetal bovine serum (RPMI+ds) (AID 1963877). Note: nearly all actives have a fitted effect of over 30% in size. Particulars: NOMO1 in RPMI+dialyzed FBS viability, ATP luminescence, 48 h; series mostly up to 45.8 µM. Summed up: as §1
For `N#Cc1c(N(CC(=O)O)CC(=O)O)sc(C(=O)O)c1CC(=O)O`, the Potency result is “inactive”.

`CNC1CCC(N(Cc2cccc(-c3ccncc3)c2)C(=O)c2sc3ccccc3c2Cl)CC1` (stereo unspecified): the Potency is 16.6 µM (active). On the same count and under the same terms, the result for `CN(C)S(=O)(=O)c1ccc2c(c1)C(=Cc1cc3c([nH]1)CCCC3)C(=O)N2` reads “inactive”; that for `O=C1N(c2ccccc2)c2ccccc2C1(Cc1ccncc1)Cc1ccncc1`, “inactive”; that for `OC(Cn1cncn1)(Cn1cncn1)c1ccc(F)cc1F`, “inactive”. The same measure, in the same setting: in the case of `Cc1nc(N)ncc1-c1nc(N2CCOCC2)c2sc(C(C)(C)O)cc2n1` it was 0.332 µM (active). On the same count and under the same terms, the result for `CCCCCCCCCCCCCC(=O)N[C@H](CO)[C@H](O)c1ccc([N+](=O)[O-])cc1` reads 2.64 µM (active). Take `CN1CCN(CCCN2c3ccccc3Sc3ccc(C(F)(F)F)cc32)CC1`: the Potency was 2.96 µM (active). Still for that read-out and setting: the result for `O=C(Nc1cccc(Cl)c1)Nc1ncc(CCNc2ncnc3ccsc23)s1` reads 0.332 µM (active). With `O=C(O)Cc1cccc(OCCCN(Cc2cccc(C(F)(F)F)c2Cl)CC(c2ccccc2)c2ccccc2)c1`, the Potency entry is “inactive”. The same measure, in the same setting: the result for `COc1ccc(C2CNC(=O)C2)cc1OC1CCCC1` (stereo unspecified) reads “inactive”; that for `CC(C)c1cnn2c(NCc3ccccc3)cc(N[C@@H](CO)[C@H](O)CO)nc12`, 0.743 µM (active); that for `CC(C)C[C@@H](C=O)NC(=O)[C@H](CC(C)C)NC(=O)[C@H](CC(C)C)NC(=O)OCc1ccccc1` (Cbz-Leu-Leu-Leu-aldehyde), 2.09 µM (active).

`CCS(=O)(=O)c1cccc(-c2cc(C(=O)NC3CCN(C)CC3)c(C)c3[nH]c4ncc(C)cc4c23)c1`: the Potency is 11.8 µM (active).

For the compound `COc1ccc2c(Oc3ccc(NC(=O)c4c(C)n(CC(C)(C)O)n(-c5ccccc5)c4=O)cc3F)ccnc2c1`, the Potency was 18.7 µM (active). In the case of `CN1CCN(Cc2ccc(NC(=O)Nc3ccc(Oc4cc(NC(=O)C5CC5)ncn4)cc3)cc2C(F)(F)F)CC1`, the Potency was 0.418 µM (active). On the same count and under the same terms, the result for `Cc1cc(Nc2ncc(Cl)c(Nc3ccccc3S(=O)(=O)C(C)C)n2)c(OC(C)C)cc1C1CCNCC1` reads 18.6 µM (active).

Turning to `CC(C)Oc1cc(Nc2nc(N[C@@H](C)c3ccc(F)cn3)ncc2Cl)[nH]n1`, the Potency was 0.833 µM (active). Regarding `Cc1ccn(-c2ccc(-c3ncco3)cc2)c(=O)c1-c1ccc2nc(N)ncc2c1`, the Potency result is “inactive”.

For `CC#C[C@]1(O)CC[C@H]2[C@@H]3CCC4=CC(=O)CCC4=C3[C@@H](c3ccc(N(C)C)cc3)C[C@@]21C`, the Potency is 7.43 µM (active). With `Oc1ccc2ccccc2c1SSc1c(O)ccc2ccccc12`, the Potency result is “inactive”. `N[C@@H](Cc1cc(I)c(Oc2cc(I)c(O)c(I)c2)c(I)c1)C(=O)O`: the Potency result was “inactive”.

`Cc1ccccc1-n1c(Cn2nc(-c3cccc(O)c3)c3c(N)ncnc32)nc2cccc(C)c2c1=O`: the Potency is 2.35 µM (active).

On to `Cc1nc(-c2ccc(OCC(C)C)c(C#N)c2)sc1C(=O)O`, for which the Potency entry is “inactive”. Same read-out and setting: in the case of `C=CC(=O)N1CCc2ccc(-n3c(=O)ccc4cnc5ccc(-c6cnn(C)c6)cc5c43)cc21` it was 4.69 µM (active). Regarding `Cc1cc(O)c2c(c1)C(=O)c1cccc(O)c1C2=O`, the Potency result was “inactive”. Still for that read-out and setting: the result for `Cc1onc(-c2ccccc2Cl)c1C(=O)N[C@@H]1C(=O)N2[C@@H]1SC(C)(C)[C@@H]2C(=O)O` reads “inactive”; that for `CCC(=O)N[C@H]1CC[C@H](C(=O)N(C)c2ccc(-c3nc4ccccc4o3)cc2)C1`, “inactive”. Still for that read-out and setting: in the case of `Cc1cnc(Nc2ccc(OCCN3CCCC3)cc2)nc1Nc1cccc(S(=O)(=O)NC(C)(C)C)c1` it was “inactive”; in that of `O=C(O)c1cc(=O)c2c(OCC(O)COc3cccc4oc(C(=O)O)cc(=O)c34)cccc2o1`, “inactive”; in that of `Nc1ccccc1NC(=O)c1ccc(CNC(=O)OCc2cccnc2)cc1`, 1.66 µM (active).

Turning to `c1ccc2c(Oc3nc(Nc4ccc(N5CCOCC5)cc4)c4ncn(C5CCCCC5)c4n3)cccc2c1`, the Potency entry is “inactive”. The same measure, in the same setting: in the case of `Cc1cnc(Nc2ccc(CN3CCOCC3)cc2)nc1Nc1cccc(S(=O)(=O)NC(C)(C)C)c1` it was 4.69 µM (active); in that of `Cc1cnc(C(=O)O)c[n+]1[O-]`, “inactive”. `N=c1ccn2c(n1)O[C@H]1[C@@H](O)[C@@H](CO)O[C@H]12`: the Potency is 1.48 µM (active).

Turning to `C#Cc1cccc(Nc2ncnc3cc(OC)c(OCCCCCCC(=O)NO)cc23)c1`, the Potency was 0.662 µM (active). The same measure, in the same setting: the result for `Cc1cc(CN2CCN(c3c(Br)cnc4nc(-c5ccc(N6CCN(C)CC6)cc5)[nH]c34)CC2)no1` reads 1.05 µM (active).

On to `Cc1noc(NS(=O)(=O)c2ccc(N)cc2)c1C`, for which the Potency result was “inactive”. On the same count and under the same terms, the result for `CCOC(=O)c1ccc(C#Cc2ccc3c(c2)C(C)(C)CCS3)nc1` reads “inactive”; that for `NNC(=O)c1ccncc1`, “inactive”.
